Source: PubChem BioAssay AID504613 (National Center for Advancing Translational Sciences (NCATS), 2011)
Activity calls are given as the source filed them.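 The calls were made as follows: active = clear growth inhibition over 72 hours in leukemia cell lines carrying a fused MLL gene, giving a fitted IC50; inactive = the rest.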

Assay: Confirmation of Inhibitors Targeting the Menin-MLL Interaction in MLL Related Leukemias: Confirmation in an MLL leukemia cell growth assay
Settings: MV4-11 MLL-AF4 leukemia growth, MTT absorbance, 72 h; series mostly up to 50 µM
Description: qHTS Assay for Inhibitors Targeting the Menin-MLL Interaction in MLL Related Leukemias NIH Chemical Genomics Center [NCGC] NIH Molecular Libraries Probe Centers Network [MLPCN] MLPCN Grant: MH084875-01A1 Assay Submitter (PI): Jolanta Grembecka, Tomasz Cierpicki, University of Virginia Translocations of the MLL (Mixed Lineage Leukemia) gene are frequently found in human leukemias affecting both children and adults. Fusion of MLL to one of more than 60 genes results in generation of oncogenic proteins upregulating Hox genes, which are vital to blood cell development. Patients harboring fusion of the MLL gene suffer from aggressive leukemias and respond poorly to available therapies. All of the oncogenic fusion proteins have a preserved N-terminal fragment of MLL that has been identified to interact with menin. It has been recently discovered that association with menin is critical to the leukemogenic activity of the MLL fusion oncoproteins. […] We have developed and optimized a fluorescence polarization-based assay for the identification of Menin-MLL inhibitors. […]
Inhibition of cell proliferation in the MLL leukemia cells: MV4-11 (MLL-AF4), ML-2 (MLL-AF6) KOPN-8 (MLL-ENL) induced by compound measured after 72h treatment, as detected by the MTT cell viability assay. […] Plates were read for absorbance at 570 nm using a PHERAstar BMG microplate reader. […]

SMILES	IC50
N#Cc1ccc(OCCCN2CCC(C(O)(c3ccccc3)C3CCCC3)CC2)cc1 (configuration not stated)	12.8 µM (active)
N#Cc1ccc(OCCCN2CCC(C(O)c3ccccc3)CC2)cc1 (configuration not stated)	inactive
